Experimental data as given in PubChem BioAssay (Tox21).
“And” between values parts separate entries of the source, which are not always exact repeats. Equal values may be shown once. Inconclusive results are not listed. Where a call stands in place of a potency, no number is given. The source made the active and inactive calls. Unless noted, calls follow the shape of the dose curve; as a rule, active = well fitted curve in the direction sought with a large enough effect in the repeat runs; inconclusive = weak or mixed curves; inactive = no such curve, though single readings can be large; an effect the other way counts as inactive or inconclusive.

Experiments:
[1] = qHTS assay to identify small molecule agonists of H2AX (AID 1224845; active = well fitted activation curve with a large enough effect in the signal ratio in the repeat runs, not every such curve was filed as active; the % refers to the signal ratio)
How it was run: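 Wild-type CHO-K1 cells plated overnight, then exposed 3 hr at 37C to compounds at 15 concentrations (0.76% DMSO). Lysed, then HTRF anti-pH2AX(S139)-cryptate/anti-H2AX-d2 detection after 24 hr at room temperature; emissions 665 and 620 nm.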

[2] = qHTS assay to identify small molecule agonists of H2AX - cell viability counter screen (AID 1224847; calls by dose curve; also: top concentration of the series differs between compounds; nearly all actives have a fitted effect of over 30% in size)
How it was run: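 Read-out: CellTiter-Glo luminescence, 30 min RT. Cells: wild-type CHO-K1, 1000/well, 10% FBS, plated overnight at 37C. Treatment: 15 concentrations, 3 hr, 37C, 0.76% DMSO.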

[3] = qHTS RealTime-Glo MT Cell Viability Assay in HepG2 cells - 24 hour (AID 1224867); also: nearly all actives have a fitted effect of over 50% in size
How it was run: (§1)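 Tox21 10K library screened in qHTS format on HepG2 cells carrying RealTime-Glo reagents. Compounds were added after a 5 h preincubation, and the luminescent signal from continuous culture was measured repeatedly during 40 h treatment.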

[4] = qHTS RealTime-Glo MT Cell Viability Assay in HEK293 cells - 32 hour (AID 1224868); also: nearly all actives have a fitted effect of over 50% in size; also: potency is read from the fitted curve at half-maximal effect
How it was run: (§2)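 Luminescence generated by NanoLuc from substrate produced by living HEK293 cells served as the viability signal. Each value reflects the reading at its stated time point during continuous 40 h compound exposure at 37 C.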

[5] = A CellTox Green Cytotoxicity Assay to monitor cytotoxicity in HEK293 cells - 0 hour (AID 1224869); also: nearly all actives have a fitted effect of over 50% in size
How it was run: (§3)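 HEK293 cells, 600/well, were preincubated 5 hours and then exposed to compounds at 37 C for up to 40 hours. A cell-impermeant cyanine dye staining dead-cell DNA was read by fluorescence at 0, 8, 16, 24, 32 and 40 h time points.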

[6] = qHTS RealTime-Glo MT Cell Viability Assay in HepG2 cells - 40 hour (AID 1224870); also: nearly all actives have a fitted effect of over 50% in size
How it was run: (§4)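 HepG2 cells mixed with RealTime-Glo MT reagents (NanoLuc plus cell-permeant prosubstrate) were seeded at 600 cells/well, incubated 5 h at 37 C/5% CO2, then pinned with compounds in DMSO; nonlytic luminescence tracked viability during 40 h treatment.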

[7] = A CellTox Green Cytotoxicity Assay to monitor cytotoxicity in HEK293 cells - 40 hour (AID 1224871); also: nearly all actives have a fitted effect of over 45% in size
How it was run: as §3

[8] = qHTS RealTime-Glo MT Cell Viability Assay in HEK293 cells - 16 hour (AID 1224872); also: nearly all actives have a fitted effect of over 50% in size; also: potency is read from the fitted curve at half-maximal effect
How it was run: as §2

[9] = qHTS RealTime-Glo MT Cell Viability Assay in HepG2 cells - 8 hour (AID 1224873); also: nearly all actives have a fitted effect of over 55% in size
How it was run: as §4

[10] = qHTS RealTime-Glo MT Cell Viability Assay in HEK293 cells - 40 hour (AID 1224874); conditions: RealTime-Glo luminescence; max response: active compounds read low; also: nearly all actives have a fitted effect of over 50% in size; also: potency is read from the fitted curve at half-maximal effect
How it was run: (§5)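 600 cells/well were plated with the nonlytic NanoLuc/prosubstrate reagent, pre-incubated 5 h, then given 23 nL of compound in DMSO. Incubation at 37 C for 40 h, with luminescence from viable-cell-reduced substrate read repeatedly from 0 h.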

[11] = A CellTox Green Cytotoxicity Assay to monitor cytotoxicity in HepG2 cells - 16 hour (AID 1224876); also: nearly all actives have a fitted effect of over 45% in size
How it was run: (§6)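 HepG2 cells, 600/well, preincubated 5 h with CellTox Green dye, then exposed to Tox21 compounds in DMSO at 37 C for up to 40 h. Dead-cell DNA fluorescence read at the indicated time point.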

[12] = qHTS RealTime-Glo MT Cell Viability Assay in HepG2 cells - 32 hour (AID 1224877); also: nearly all actives have a fitted effect of over 55% in size
How it was run: as §1

[13] = A CellTox Green Cytotoxicity Assay to monitor cytotoxicity in HepG2 cells - 24 hour (AID 1224878); also: nearly all actives have a fitted effect of over 45% in size
How it was run: as §6

[14] = A CellTox Green Cytotoxicity Assay to monitor cytotoxicity in HepG2 cells - 40 hour (AID 1224879); also: nearly all actives have a fitted effect of over 40% in size
How it was run: as §6

[15] = qHTS RealTime-Glo MT Cell Viability Assay in HEK293 cells - 0 hour (AID 1224880); also: top concentration of the series differs between compounds; nearly all actives have a fitted effect of over 45% in size
How it was run: as §5

[16] = qHTS assay to identify small molecule antagonists of the estrogen related receptor (ERR) signaling pathway from Tox21 library (AID 1224848); also: nearly all actives have a fitted effect of over 50% in size; also: potency is read from the fitted curve at half-maximal effect
How it was run: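 Screening used an ERR reporter line supplied by NTP, exposed for 18 h at 37 C to library compounds delivered in DMSO. Signal was luciferase luminescence developed with ONE-Glo at room temperature for 30 min.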

[17] = qHTS assay to identify small molecule agonists of the estrogen related receptor (ERR) signaling pathway from Tox21 library (AID 1224849; calls by dose curve; also: nearly all actives have a fitted effect of over 15% in size); conditions: ERR reporter cell line, ONE-Glo luciferase, 18 h
How it was run: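 ERR reporter cells (NTP line) pre-incubated 6 hours at 37 C, then exposed to compounds for 18 hours at 37 C. ONE-Glo luciferase luminescence was read after 30 minutes at room temperature.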

[18] = A CellTox Green Cytotoxicity Assay to monitor cytotoxicity in HEK293 cells - 24 hour (AID 1224875); also: nearly all actives have a fitted effect of over 45% in size
How it was run: as §3

[19] = qHTS assay to identify small molecule agonists of the hypoxia (HIF-1) signaling pathway - cell viability counter screen (AID 1224844; calls by dose curve)
How it was run: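 HRE-bla ME-180 cells, 2,000/well in 0.5% dialyzed FBS medium, treated 17 h at 37C with compounds. Viability read in the same wells as the bla reporter, by CellTiter-Glo luminescence after 30 min at room temperature.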

CN(C)CCOC(c1ccccc1)c1ccccc1
Potency [1]: inactive | Potency [2]: inactive | Potency [3]: inactive | Potency [4]: inactive | Potency [5]: inactive | Potency [6]: inactive | Potency [7]: inactive | Potency [8]: inactive | Potency [9]: inactive | max response [10]: -18.9% (inactive) and -8.63% (inactive) and 0.403% (inactive) | Potency [11]: inactive | Potency [12]: inactive | Potency [13]: inactive | Potency [14]: inactive | Potency [15]: inactive

CN(C)C(=O)Nc1ccc(Cl)c(Cl)c1
Potency [1]: inactive | Potency [2]: inactive | Potency [16]: inactive | activity change, positive = activation ([17]; at 42.5 µM (top of the series)): -0.767% (inactive) | activity change, positive = activation ([17]; at 92.4 µM (top of the series)): -14.1% (inactive) and -8.37% (inactive) | Potency [3]: inactive | Potency [4]: inactive | Potency [5]: inactive | Potency [7]: inactive | Potency [8]: inactive | Potency [9]: inactive | max response [10]: -20.7% (inactive) | Potency [18]: inactive | Potency [12]: inactive | Potency [13]: inactive | Potency [14]: inactive | Potency [15]: inactive

CCN(Cc1c(F)cccc1Cl)c1c([N+](=O)[O-])cc(C(F)(F)F)cc1[N+](=O)[O-]
Potency [19]: 21.9 µM (active) | Potency [1]: inactive | Potency [16]: 61.1 µM (active) | activity change, positive = activation ([17]; at 92.4 µM (top of the series)): -20.2% (inactive) | Potency [3]: inactive | Potency [4]: 49 µM (active) | Potency [5]: inactive | Potency [7]: inactive | Potency [8]: 27.5 µM (active) | Potency [10]: 54.9 µM (active) | Potency [18]: inactive | Potency [11]: inactive | Potency [12]: inactive | Potency [13]: inactive | Potency [14]: inactive | Potency [15]: inactive

COc1ccc(C(Cl)=C(c2ccc(OC)cc2)c2ccc(OC)cc2)cc1
Potency [1]: inactive | Potency [2]: inactive | Potency [16]: 21.6 µM (active) and 27.3 µM (active) and 26.6 µM (active) | activity change, positive = activation ([17]; at 42.5 µM (top of the series)): -32.5% (inactive) | activity change, positive = activation ([17]; at 92.4 µM (top of the series)): -45.8% (inactive) and -43.7% (inactive) | Potency [5]: inactive | Potency [6]: inactive | Potency [7]: inactive | Potency [8]: inactive | max response [10]: -17.7% (inactive) | Potency [18]: inactive | Potency [12]: inactive | Potency [14]: inactive | Potency [15]: inactive

O=c1[nH]cnc2c1ncn2[C@H]1CC[C@@H](CO)O1
Potency [1]: inactive | Potency [2]: inactive | Potency [16]: inactive | activity change, positive = activation ([17]; at 42.5 µM (top of the series)): 4.94% (inactive) | activity change, positive = activation ([17]; at 92.4 µM (top of the series)): 7.43% (inactive) and 1.63% (inactive) | Potency [3]: inactive | Potency [4]: inactive | Potency [5]: inactive | Potency [7]: inactive | Potency [8]: inactive | Potency [9]: inactive | max response [10]: 9.2% (inactive) and 0.925% (inactive) and -0.369% (inactive) | Potency [18]: inactive | Potency [12]: inactive | Potency [13]: inactive | Potency [14]: inactive | Potency [15]: inactive
